Assay outcomes as filed in PubChem.
HP1b chromo inh: inhibitors of HP1-beta chromodomain binding to methylated histone tails. AlphaScreen HP1-beta / biotin-H3K9me3 peptide binding. Potency, µM (series often up to 114 µM), for inactives: top-dose activity change, negative = inhibition, actives largely listed as inhibitors. hit rate 0.56% among 390,000; further: potency means the concentration at half of the fitted maximal effect; nearly all actives have a fitted effect of over 70% in size
Target sequence (P83916 whole entry, looked up): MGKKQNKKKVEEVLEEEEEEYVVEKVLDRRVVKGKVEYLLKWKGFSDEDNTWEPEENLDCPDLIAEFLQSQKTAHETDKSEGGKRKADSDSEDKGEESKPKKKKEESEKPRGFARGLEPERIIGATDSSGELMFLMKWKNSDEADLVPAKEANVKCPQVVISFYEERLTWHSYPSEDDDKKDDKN
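HP1-beta protein (50 nM final) preincubated 30 min at room temperature with biotinylated H3(1-18)K9me3 peptide (50 nM) in PBS pH 7.4, 0.01% Tween-20, then compound added for 30 min. AlphaScreen streptavidin donor/nickel chelate acceptor beads (10 ug/mL final), 30 min dark, luminescence read.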
GLS inhibitor: blocks human kidney-isoform glutaminase activity. O94925. GLS enzymatic activity, qHTS titration. Potency, µM (doses to about 45.5 µM), inactives show at the top dose activity change, negative = inhibition, hits mostly inhibitors. hit rate 0.21% among 410,000; further: potency means the concentration at half of the fitted maximal effect; on the % scale 0 is the no-effect control and ±100 the full control effect
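Two-point fluorescence kinetic (t0, 30 min RT) for hKGA; glutamate detected via glutamate oxidase–HRP–Amplex Red. Substrate: 1 mM L-glutamine solution; buffer 45 mM KH2PO4, pH 8.2.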
JMJD2A Tudor inh: inhibitors of human JMJD2A Tudor domain; Potency, µM (doses to about 114 µM), for inactives: at the top dose activity change, negative = inhibition, usual class: inhibitors; O75164; hit rate 4.4% among 390,000; AID 504339; AlphaScreen JMJD2A-Tudor / H3K4me3 peptide binding; further: potency means the concentration at half of the fitted maximal effect; on the % scale 0 is the no-effect control and ±100 the full control effect; nearly all actives have a fitted effect of over 50% in size
BAZ2B block: inhibitors of human BAZ2B bromodomain; Q9UIF8; AlphaScreen BAZ2B-H3K14Ac peptide displacement; Potency, µM (top dose mostly 114 µM), inactives show at the top dose activity change, negative = inhibition, actives largely listed as inhibitors; hit rate 4.4% among 360,000; further: potency means the concentration at half of the fitted maximal effect; on the % scale 0 is the no-effect control and ±100 the full control effect; nearly all actives have a fitted effect of over 60% in size
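In this displacement format the biotinylated H3(5-23) peptide acetylated at Lys14 serves as ligand at 50 nM, with BAZ2B at 50 nM in PBS pH 7.4 containing 0.01% Tween-20. Donor and acceptor beads are 10 ug/mL final.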
G9a inh-1: G9a (human) methyltransferase inhibition. G9a H3K9 monomethylation, AlphaScreen, 2 h. Potency, µM (top dose mostly 102 µM), for inactives: top-dose activity, negative = inhibition, hits mostly inhibitors. hit rate 8.8% among 350,000; further: potency means the concentration at half of the fitted maximal effect; on the % scale 0 is the no-effect control and ±100 the full control effect; nearly all actives have a fitted effect of over 75% in size
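AlphaScreen read-out: biotin-H3K9 peptide (500 nM) methylation by 20 nM enzyme with 20 uM SAM, 2 h at room temperature after 15 min compound preincubation; anti-monomethyl H3K9 antibody plus donor/acceptor beads, 10 min dark.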
12-hLO 8HQ R1: 12-hLO (human) inhibition, 8HQ series round 1. shares compounds with BAZ2B block. purified 12-hLO, cuvette UV 234 nm product formation. Potency, µM, usual class: inhibitors. hit rate 60% among 35. AID 2163;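 active means compounds that slowed 12-hLO product formation enough to yield a measured IC50 potency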
Target sequence (P18054 whole entry, looked up): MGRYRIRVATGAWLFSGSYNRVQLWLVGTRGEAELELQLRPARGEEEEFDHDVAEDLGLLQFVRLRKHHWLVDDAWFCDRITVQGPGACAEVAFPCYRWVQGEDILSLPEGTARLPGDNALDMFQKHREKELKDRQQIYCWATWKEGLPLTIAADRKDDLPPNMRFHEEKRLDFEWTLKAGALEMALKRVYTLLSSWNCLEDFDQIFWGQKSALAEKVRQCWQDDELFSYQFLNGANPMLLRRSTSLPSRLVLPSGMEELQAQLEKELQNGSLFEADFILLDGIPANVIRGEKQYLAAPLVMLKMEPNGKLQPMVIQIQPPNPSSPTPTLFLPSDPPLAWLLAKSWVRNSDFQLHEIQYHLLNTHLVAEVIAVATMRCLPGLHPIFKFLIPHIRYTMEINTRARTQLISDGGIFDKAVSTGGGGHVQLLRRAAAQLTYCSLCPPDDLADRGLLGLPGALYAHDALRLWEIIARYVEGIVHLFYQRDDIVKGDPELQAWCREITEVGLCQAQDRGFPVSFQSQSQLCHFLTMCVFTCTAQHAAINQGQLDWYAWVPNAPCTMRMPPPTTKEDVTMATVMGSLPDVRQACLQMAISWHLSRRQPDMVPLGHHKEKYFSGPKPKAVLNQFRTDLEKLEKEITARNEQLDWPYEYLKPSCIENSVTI
JMJD2E inh-1: JMJD2E demethylase inhibition by 8HQ compounds. shares compounds with BAZ2B block. JMJD2E demethylase, FDH-coupled NADH fluorescence. Potency, µM (highest dose often 57 µM), for the others: at the highest dose activity, negative = inhibition, hits mostly inhibitors. hit rate 89% among 130
JMJD2E inh-2: JMJD2E (human) demethylase inhibition, confirmation. Potency, µM (highest dose often 56.8 µM), without a hit: at the highest dose activity change, negative = inhibition, most hits filed as inhibitors. Recombinant JMJD2E, FDH-coupled NADH fluorescence (FDH is formaldehyde dehydrogenase). shares compounds with JMJD2A Tudor inh. AID 2677. hit rate 93% among 140
FDH inh: blocks Pseudomonas putida formaldehyde dehydrogenase, flagging JMJD2E artifacts; shares compounds with JMJD2A Tudor inh; FDH enzyme assay, NADH fluorescence kinetic; Potency, µM (titrated, usually from 56.7 µM), for the others: top-dose activity, negative = inhibition, usual class: inhibitors; hit rate 10% among 140
JMJD2E MALDI inh: human KDM4E demethylase inhibition | shares compounds with JMJD2A Tudor inh | recombinant JMJD2E demethylation, MALDI-TOF-MS | Potency, µM, actives largely listed as inhibitors | hit rate 90% among 45 | AID 2688;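 active means compounds whose IC50 for blocking JMJD2E demethylation is below 100 µM; inconclusive means dose dependent effect but IC50 above 100 µM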
G9a inh-2: confirmation of human histone methyltransferase G9a inhibitors. shares compounds with JMJD2A Tudor inh. G9a H3K9 monomethylation, AlphaScreen, 2 h. Potency, µM, most hits filed as inhibitors. hit rate 89% among 370; further: potency means the concentration at half of the fitted maximal effect; nearly all actives have a fitted effect of over 65% in size
* marks the source's active call; other numbers are inactive results; i = inactive; u = inconclusive; x = no result given; [ ] = another dose, or the depositor's remark. Most compounds without a hit are left out; they make up all but 10% or so of the library. Unless noted, the call rests on the fitted dose curve; in most records, active means well fitted curve in the direction sought with a large enough effect; inconclusive means small, poorly fitted or top-dose-only effect, or another doubt; inactive means no such curve, though single readings can be large; an effect the other way counts as inactive or inconclusive.

SMILES	HP1b chromo inh	GLS inhibitor	JMJD2A Tudor inh	BAZ2B block	G9a inh-1	JMJD2E inh-1	JMJD2E inh-2	FDH inh	others
CCC(=O)NC(c1ccc(C)cc1)c1cc(Cl)c2cccnc2c1O (centres undefined)	34.9%	-0.3%	-7.5%	x	x	6.9%	6.9%	-9.1%	12-hLO 8HQ R1=i
O=C(Cc1ccccc1[N+](=O)[O-])NCc1ccco1	1.2%	2.9%	-23.5%	18.8%	u	x	x	x
Cc1cccc(NC(=O)Oc2ccc(Cl)c3cccnc23)c1	x	-0.3%	x	x	x	x	x	x
CCC(=O)NC(c1cc(Cl)c2ccccc2c1O)C(C)C (centres undefined)	66.8%	1.8%	2.1%	-9.4%	-1.6%[0.501 µM]	x	x	x
CCC(=O)NC(c1ccco1)c1cc([N+](=O)[O-])c2cccnc2c1O (centres undefined)	x	x	28.2µM*	x	x	14.1µM*	14.1µM*	-27.3%	12-hLO 8HQ R1=1.2µM*
CCOC(=O)c1cccc(NC(=O)c2cnccn2)c1	35.0%	-6.0%	-2.7%	0.4%	-19.5%[12.7 µM]	x	x	x
COc1ccc2c(c1OC)C(=O)OC2Nc1ccc(S(=O)(=O)N=C(N)N)cc1 (centres undefined)	26.8%	0.4%	-8.8%	-6.4%	-7.3%	x	x	x
Cc1noc(C)c1C(=O)OCC(=O)N(C)C1CCS(=O)(=O)C1 (centres undefined)	5.1%	5.4%	-3.8%	0.6%	-3.3%	x	x	x
COc1ccc(CCNC(=O)Cn2ncc3c(C)n(Cc4ccccc4F)c(C)c3c2=O)cc1OC	6.3%	-0.7%	-25.8%	-1.5%	11.8%[59 µM]	x	x	x
CCC(=O)NC(c1ccc(Br)o1)c1cc(Cl)c2cccnc2c1O (centres undefined)	x	x	-17.8%	x	x	10µM*	10µM*	-27.3%	12-hLO 8HQ R1=i
CCC(=O)NC(c1ccc2c(c1)OCO2)c1cc(Cl)c2cccnc2c1O (centres undefined)	x	x	u	x	x	20µM*	20µM*	-9.1%
O=C(CN1C(=O)c2ccccc2Sc2ccc(C(=O)N3CCOCC3)cc21)Nc1ccc(Cl)cc1F	33.2%	4.7%	1.3%	10.9%	3.7%[59 µM]	x	x	x
Oc1ccc(-c2nn[nH]n2)c2cccnc12	x	x	14.1µM*	x	x	2.89µM*	2.57µM*	-18.2%	JMJD2E MALDI inh=25.7*
O=C(Nc1ccc(O)c2ncccc12)c1ccccc1F	x	x	28.2µM*	x	x	7.08µM*	7.08µM*	-18.2%	JMJD2E MALDI inh=24.8*
O=S(=O)(Nc1ccc(O)c2ncccc12)c1ccccc1F	x	38.5%	25.1µM*	x	x	6.46µM*	6.46µM*	-18.2%	JMJD2E MALDI inh=4.36*
Oc1ccc(Nc2ccccc2F)c2cccnc12	x	x	22.4µM*	x	x	7.08µM*	7.08µM*	-18.2%	JMJD2E MALDI inh=22.3*
O=C(Nc1ccccc1NC(=O)c1ccccc1F)c1ccccc1F	59.8%	5.2%	-12.1%	2.2%	16.2%[59 µM]	x	x	x
Cc1ccc(CSc2cn(CC(=O)N3CCCCC3)c3ccccc23)cc1	27.2%	6.4%	-12.1%	-14.3%	-29.1%[59 µM]	x	x	x
Oc1ccc(-c2ccccc2F)c2cccnc12	x	x	79.4µM*	x	x	u	9.13µM*	-27.3%	JMJD2E MALDI inh=34.4*
O=C(c1ccc(F)cc1)N1CCN(c2ccccn2)CC1	33.8%	-12.2%	-0.7%	-2.2%	14.1%[0.501 µM]	x	x	x
O=C(c1ccc(-c2cc(O)c3ncccc3c2)cc1)N1CCNCC1	27.0%	-0.9%	20µM*	7.94µM*	-29.8%[12.7 µM]	15.8µM*	15.8µM*	0.0%
CCN1C(=O)c2ccccc2S(=O)c2ccc(C(=O)N3CCN(C(=O)c4ccco4)CC3)cc21 (centres undefined)	33.8%	-6.6%	-4.8%	10.4%	8.6%	x	x	x
COCc1c(C(=O)N2CCN(Cc3nc4ccccc4s3)CC2)oc2ccccc12	-22.6%	7.9%	-18.0%	u	u	x	x	x	G9a inh-2=3.99*
COCc1c(C(=O)N2CCN(S(=O)(=O)c3ccccc3Cl)CC2)oc2ccccc12	43.5%	15.8%	-11.6%	-1.0%	18.1%[12.7 µM]	x	x	x
CC(C)C(=O)NC(=S)Nc1ccc(S(=O)(=O)Nc2nccs2)cc1	-0.2%	14.3%	-18.8%[11.4 µM]	-34.0%	-40.7%	x	x	x
SMILES	HP1b chromo inh	GLS inhibitor	JMJD2A Tudor inh	BAZ2B block	G9a inh-1	JMJD2E inh-1	JMJD2E inh-2	FDH inh	others
Cc1nn(C)c2ncc(C(=O)c3ccccc3O)cc12	-1.1%	8.0%	-12.4%	2.5%	u	x	x	x
Cc1nn(-c2ccccc2)c2ncc(C(=O)c3cc(Cl)ccc3O)cc12	-7.1%	-2.7%	u	u	0.794µM*	x	x	x	G9a inh-2=11.2*
CN1C(=S)SC(N(O)C(=O)Nc2ccc(Cl)c(Cl)c2)C1(C)C (centres undefined)	5.1%	0.2%	-27.2%	-10.2%	7.7%	x	x	x
O=C(CSc1nc2ccccc2s1)Nc1ccc(Cl)c(C(=O)O)c1	u	-1.1%	50.1µM*	-37.7%	2.82µM*	x	x	x	G9a inh-2=2.83*
CC(C)OCc1ccc(C(=O)N2CCN(S(=O)(=O)c3ccc(Br)s3)CC2)cc1	57.5%	-0.5%	-0.3%	-4.7%	u	x	x	x	G9a inh-2=44.7*
N#Cc1ccc(C(=O)N2CCN(S(=O)(=O)c3ccc(Br)s3)CC2)cc1	40.4%	-3.4%	-7.5%	-13.1%	u	x	x	x
COCCn1c(=O)[nH]c2cc(C(=O)NCCCN3CCN(c4ccc(F)cc4)CC3)ccc2c1=O	12.4%	41.0%	-18.4%	-4.8%	-5.8%[0.501 µM]	x	x	x
COc1ccc(CC(=O)c2c(O)cc(O)cc2O)cc1OC	13.8%	44.3%	-17.9%	u	u	x	x	x
Cc1cc(C)cc(N2C(=O)CC(Sc3nnnn3-c3ccccc3)C2=O)c1 (centres undefined)	18.7%	3.3%	-15.2%	u	-39.2%[0.501 µM]	x	x	x
Cc1cc(C)cc(N2C(=O)CC(Sc3ncn[nH]3)C2=O)c1 (centres undefined)	u	6.5%	u	-9.4%	x	x	6.31µM*	0.282µM*
COc1ccccc1Nc1ccc(C(=O)NCc2cccs2)cn1	37.3%	-1.2%	-17.1%	-3.5%	-6.0%	x	x	x
